This is part of a sample that, as a whole, favours compounds with a hit. Of some 79,000 tested, about 15% had one in any assay. Active and inactive are the calls of the source. Rule as the data show it: active = growth inhibition above about 70%; inactive = the rest.
Assay: NCI Yeast Anticancer Drug Screen. Data for the rad52 strain (AID 147);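 also: 0% = growth of vehicle-treated control cultures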
Conditions: S. cerevisiae rad52 mutant growth inhibition, hits give high values
Experimental: Growth inhibition of yeast strains with defined genetic alterations is measured as a screen for potential anti-cancer activity. Selected strains with alterations in DNA damage repair or cell cycle control were exposed to compounds and growth inhibition was measured relative to vehicle treated controls. The strain used in this assay is rad52

Measured: growth inhibition

CC(C)OC(=O)NNc1cccc(Cl)c1
active: at 33.0 µM 96% | at 100.0 µM 97%
inactive: at 1.2 µM 1% | at 3.7 µM 10% | at 11.0 µM 57%

S=C1N(c2ccc(Cl)cc2)C2=C(N=Nc3ccccc3)C(=Nc3ccccc3S2)N1c1ccccn1
active: at 33.0 µM 98% | at 100.0 µM 99%
inactive: at 1.2 µM 8% | at 3.7 µM 16% | at 11.0 µM 51%

CN(N=O)C(=O)Nc1ccc(C(=O)O)cc1
inactive: at 1.2 µM 1% | at 3.7 µM 3% | at 11.0 µM 8% | at 33.0 µM 29% | at 100.0 µM 62%

C[n+]1c(-c2ccc(/C=N/NC(=O)c3ccc(C(=O)N/N=C/c4ccc(-c5cn6ccccc6[n+]5C)cc4)cc3)cc2)cn2ccccc21
inactive: at 1.2 µM 5% | at 3.7 µM 14% | at 11.0 µM 29% | at 33.0 µM 54% | at 100.0 µM 60%

CC(C)C(=O)CC(Sc1ccc(N)cc1)c1ccccc1 (stereo not given)
inactive: at 1.2 µM 2% | at 3.7 µM 8% | at 11.0 µM 23% | at 33.0 µM 47%
active: at 100.0 µM 83%

Cc1ccnc2c(O)cccc12
inactive: at 1.2 µM 3%
active: at 3.7 µM 96% | at 11.0 µM 96% | at 33.0 µM 99% | at 100.0 µM 99%

O=[N+]([O-])c1cccc2nc3ccccc3c(NCCCN3CCCCC3)c12
active: at 1.2 µM 89% | at 3.7 µM 95% | at 11.0 µM 96% | at 33.0 µM 97% | at 100.0 µM 98%

Cc1ccc(Nc2n[nH]c(=S)s2)c(C)c1
active: at 100.0 µM 89%
inactive: at 1.2 µM -42% | at 3.7 µM -28% | at 11.0 µM -33% | at 33.0 µM 2%

Source: PubChem BioAssay (NCI)
